# Results reported in PubChem BioAssay (NCI).
# About 83,000 compounds went through this panel and 20% of them were active in at least one assay; those are over-represented in the sample as a whole.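 Growth was measured after 48 h exposure to one concentration of compound in 96-well plates. Values under 10 count as active.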 Unmarked numbers belong to inactive results. The source made the active and inactive calls.
# Experiments:
# Test in all cases: NCI-60 one-dose screen, 48 h (100 = growth as untreated, 0 = no growth, -100 = all killed)
# Settings in all cases: 10 µM
# NCI-H23 lung = test system: NCI-H23 lung
# NCI-H226 lung = test system: NCI-H226 lung
# NCI-H322M lung = test system: NCI-H322M lung
# HOP-62 NSCLC = test system: HOP-62 NSCLC
# NCI-H460 lung = test system: NCI-H460 lung
# HOP-92 NSCLC = test system: HOP-92 NSCLC
# NCI-H522 lung = test system: NCI-H522 lung
# A549/ATCC NSCLC = test system: A549/ATCC NSCLC
# 786-0 renal = test system: 786-0 renal
# COLO 205 colon = test system: COLO 205 colon
# DU-145 prostate = test system: DU-145 prostate
# K-562 leukemia = test system: K-562 leukemia
# MALME-3M melanoma = test system: MALME-3M melanoma
# MDA-MB-231 breast = test system: MDA-MB-231 breast
# SF-268 CNS = test system: SF-268 CNS
# SF-295 CNS = test system: SF-295 CNS
# SF-539 CNS = test system: SF-539 CNS
# UACC-257 melanoma = test system: UACC-257 melanoma
# M14 melanoma = test system: M14 melanoma
SMILES,growth (NCI-H23 lung),growth (NCI-H226 lung),growth (NCI-H322M lung),growth (HOP-62 NSCLC),growth (NCI-H460 lung),growth (HOP-92 NSCLC),growth (NCI-H522 lung),growth (A549/ATCC NSCLC),growth (786-0 renal),growth (COLO 205 colon),growth (DU-145 prostate),growth (K-562 leukemia),growth (MALME-3M melanoma),growth (MDA-MB-231 breast),growth (SF-268 CNS),growth (SF-295 CNS),growth (SF-539 CNS),growth (UACC-257 melanoma),growth (M14 melanoma)
CCOC(=O)CNC(=O)CN(Cc1ccccc1)C(=O)[C@@]1(C)CCC[C@]2(C)[C@H]3C[C@H]4C(C(C)C)=C[C@]3(CC[C@H]21)[C@@H]1C(=O)OC(=O)[C@@H]14,46.6%,71.3%,106%,82.8%,61.1%,74.6%,35.6%,53.9%,84.7%,103%,92.8%,24.9%,101%,88.1%,92.7%,48.6%,91.8%,89.5%,73.3%
Nc1nc(Nc2ccc(Cl)cc2)n(Cc2cccc(Br)c2)n1,-37.9% (active),-12.6% (active),11.8%,-30.4% (active),-65.9% (active),-49.5% (active),-46.2% (active),8.74% (active),-46.8% (active),-68.8% (active),12.1%,7.99% (active),-53.2% (active),-68.7% (active),-27.4% (active),-63.2% (active),-86.6% (active),-15.6% (active),-48.8% (active)
Cc1noc2c(Cc3ccccc3)nn(CC(=O)N/N=C/c3ccc(Br)cc3)c(=O)c12,69.9%,32.5%,102%,43.3%,13.1%,35.1%,74.4%,18.1%,-24.9% (active),39.7%,61.1%,87.2%,64.9%,20.6%,75.5%,50.6%,74.4%,101%,101%
O=c1[nH]c2ccc(Cl)cc2cc1CSc1ccc(Nc2nccc(-c3ccc(Cl)cc3)n2)cc1,62.1%,66%,90.8%,93.8%,-27.6% (active),82.1%,33.3%,-41.8% (active),75.2%,4.59% (active),4.82% (active),59.3%,57.5%,47%,58.5%,105%,45.7%,96.9%,84.4%
CCOc1ccc2ncc(C#Cc3cncc(C(=O)Nc4ccc(CN5CCN(C)CC5)c(C(F)(F)F)c4)c3)n2n1,-70% (active),-59.1% (active),-76% (active),-46.8% (active),-52.9% (active),-46.6% (active),-41.3% (active),-33.9% (active),-43.8% (active),-45.8% (active),-96.7% (active),4.86% (active),-81.9% (active),-88.9% (active),-49.4% (active),-88.5% (active),-97.9% (active),-62.2% (active),-73% (active)
CCOC(=O)CNC(=O)CN(Cc1ccccc1)C(=O)[C@@]1(C)CCC[C@]2(C)[C@H]3CC4C(C(C)C)=C[C@]3(CC[C@H]21)[C@@H]1C(=O)CCC(=O)[C@H]41,48.9%,49.3%,86.5%,92.3%,65%,80.5%,36.7%,65%,78.1%,79.4%,92.6%,25.3%,83%,64.8%,64.7%,54.4%,77.2%,70.2%,72.2%
O/N=C(\CSc1nnc(-c2c[nH]c3ccccc23)n1-c1ccccc1)c1ccc(Br)cc1,14.1%,6.3% (active),-72.7% (active),-54.8% (active),-21.9% (active),-11.2% (active),-29.7% (active),-18.2% (active),34.7%,-41.2% (active),-88.5% (active),-11.1% (active),-10.2% (active),-84.2% (active),-55.6% (active),-15% (active),-64.9% (active),-8.6% (active),-67.7% (active)
COc1cc2c3c(n(CCCn4ccnc4)c(=O)c2cc1OC)-c1nc2c(cc1C3=O)OCO2,20%,30.3%,71.6%,22.7%,8.7% (active),117%,40.4%,47.7%,12.1%,34.2%,13.4%,28.4%,59.9%,84.1%,42.4%,-7.74% (active),-10.1% (active),66%,19.9%
Cc1ccc2nc(COc3ccc(C(=O)NNC(=S)NCCc4ccccc4)cc3)[nH]c2c1,17.2%,47.2%,51.7%,42.4%,60.4%,9.55% (active),55%,104%,61%,144%,98.9%,85.7%,64.8%,29.6%,33.6%,79.3%,-1.98% (active),103%,106%
O=C(CNc1nc(-c2ccccc2)cs1)Nc1ccc(Cl)cc1[N+](=O)[O-],-57.3% (active),-54.2% (active),35.7%,-27.7% (active),5.09% (active),-14.2% (active),-82.8% (active),12.6%,4.95% (active),-64.7% (active),10.1%,4.23% (active),-70.5% (active),-66.7% (active),-58.4% (active),-49.7% (active),-86.8% (active),-17.2% (active),-13.1% (active)
Oc1ccc(/C=C2\CCCc3cc4ccc(O)cc4[o+]c32)c(O)c1,30%,77.6%,63.3%,44.7%,19.8%,40.9%,4.53% (active),83%,24.4%,50.6%,8.58% (active),41.5%,45.1%,-27.4% (active),69.6%,90.1%,-15% (active),69%,43.2%
COc1ccc(/C=C/C(=O)c2ccc(S(=O)(=O)NCCNc3nc(Nc4ccc(F)cc4)nc(N(C)C)n3)cc2)cc1,44.8%,21.7%,55.3%,51.2%,15.1%,-15.9% (active),57.3%,50.1%,13.5%,49.2%,28.7%,27.3%,49.3%,29%,25.8%,23.3%,41.7%,47.9%,7.31% (active)
O=C(CSc1nnc(-c2c[nH]c3ccccc23)n1-c1ccccc1)Nc1ccc(C(=O)/C=C/c2ccccc2Cl)cc1,36.1%,75.6%,97.3%,91.9%,89%,96.5%,83.1%,91.1%,103%,96.2%,82%,55.9%,64.6%,78%,66.5%,72%,42.6%,107%,87.7%
CC1(c2ccccc2)NC(=O)N(CC(=O)Nc2ccc(C(=O)/C=C/C=C/c3ccccc3)cc2)C1=O (stereo not given),73.4%,57.2%,73.9%,77.2%,73.2%,57.3%,75.8%,58.7%,7.33% (active),98%,61.3%,14.8%,81.3%,63.1%,57.1%,5.15% (active),20.5%,63.6%,59.3%
CC[C@]12C=CCN3CC[C@@]4(c5cc(C#CCNc6ccc(C)c(Nc7nccc(-c8cccnc8)n7)c6)c(OC)cc5N(C)[C@H]4[C@@](O)(C(=O)OC)[C@@H]1OC(C)=O)C32 (stereo not given in full),56.3%,30.6%,90.8%,64.2%,34.1%,42.2%,58.5%,36.8%,46.3%,31.7%,59.7%,35.1%,61.1%,39.6%,57.9%,39.5%,8.99% (active),70.2%,45.1%
